Results from PubChem BioAssay AID2606 (The Scripps Research Institute Molecular Screening Center, 2010).
The campaign covered roughly 320,000 compounds. About 160 (0.05%) were called active. No stated cut-off is given here; in the data, active means inhibition above about 38%; inactive means the rest. The sample as a whole holds a higher share of actives than the screen did.

target: Serine protease Rv3671c (Mycobacterium tuberculosis (strain ATCC 25618 / H37Rv)) (UniProt P9WHR9); assay: Rv3671c serine protease inhibitors, primary screen, biochemical, fluorescence polarization, M. tuberculosis H37Rv (AID 2606); settings: at 5.96 µM; active compounds read high;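 further: extracellular domain of Rv3671c used as enzyme; 0% = enzyme with DMSO and 100% = no enzyme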
Sequence (P9WHR9 whole entry, looked up, the tested form may be a part): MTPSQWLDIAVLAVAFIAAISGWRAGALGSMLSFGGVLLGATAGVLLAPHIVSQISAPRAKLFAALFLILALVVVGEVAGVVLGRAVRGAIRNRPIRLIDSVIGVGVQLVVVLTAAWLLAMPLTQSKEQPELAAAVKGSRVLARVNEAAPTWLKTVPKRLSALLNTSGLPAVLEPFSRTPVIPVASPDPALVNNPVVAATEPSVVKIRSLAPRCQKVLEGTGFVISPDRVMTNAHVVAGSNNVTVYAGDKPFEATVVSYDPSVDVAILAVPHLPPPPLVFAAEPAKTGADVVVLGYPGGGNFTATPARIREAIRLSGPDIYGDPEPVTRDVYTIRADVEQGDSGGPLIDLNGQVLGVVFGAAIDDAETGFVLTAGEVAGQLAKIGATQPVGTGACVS

Compound | inhibition
CCc1nc2ccc(C(=O)N3CCN(c4cccc(Cl)c4)CC3)cc2nc1CC | 0.29% (inactive)
C=CCOc1cccc(CNCc2cccnc2)c1 | 4.49% (inactive)
O=C(c1ccccc1F)N1CCN(S(=O)(=O)c2ccc(Br)cc2)CC1 | -4.63% (inactive)
COc1ccc(/C=C/C(=O)NC(=S)NN2CCCCC2c2cccnc2)cc1 (centres undefined) | -0.41% (inactive)
O=C(NCc1ccccc1)C1=C[C@@H](c2ccccc2)C[C@@H](OCCCCO)O1 | -9.25% (inactive)
O=C(O)C(c1ccccc1)C1(O)CCCCC1 (centres undefined) | 8.1% (inactive)
CC(C)(COC(=O)Nc1ccccc1)COC(=O)Nc1ccccc1 | -8% (inactive)
CCc1ccc(N(C(=O)c2csnn2)C(C(=O)NC2CCCCC2)c2cccnc2)cc1 (centres undefined) | -1.12% (inactive)
CC1(c2ccccc2)NC(=O)N(CC(=O)N2CC(=O)Nc3ccccc32)C1=O (centres undefined) | -3.96% (inactive)
CCO[C@@H]1OC(C(=O)NC2CC2)=C[C@H](C)[C@H]1CCCO | 3.42% (inactive)
Cc1ccc2c(c1)N(CCCC(=O)NCc1cccnc1)C(=O)CO2 | 5.63% (inactive)
CCCCn1c(N)c(N(CCOC)C(=O)c2cccc(S(=O)(=O)N(C)c3ccccc3)c2)c(=O)[nH]c1=O | 3.05% (inactive)
COc1ccc(Cn2c(O)c(/C=C3/C=CC=N3)c(=O)[nH]c2=O)cc1 | -6.46% (inactive)
CC(C)CC(COCc1ccc(Cl)cc1)N1CCN(C(=O)c2ccc(C(F)(F)F)cc2)CCC1=O (centres undefined) | -15.8% (inactive)
CC(C)n1c(-c2ccncc2)n[nH]c1=S | -6.36% (inactive)
CCn1c(SCC(=O)Nc2ccc(Br)cc2)nc2sc3c(c2c1=O)CCN(C)C3 | -7.34% (inactive)
CC(=O)c1ccc(N2CCN(S(=O)(=O)c3c(C)[nH]c(=O)[nH]c3=O)CC2)cc1 | 5.45% (inactive)
COc1ccc(SC[C@H](Cc2ccccc2)N2CCN(CCc3ccccc3)CCC2=O)cc1 | 1.82% (inactive)
O=c1[nH]c2ccccc2n2c(-c3ccccc3)nnc12 | -13% (inactive)
CCn1c(=O)cc(SCC(=O)NCCC2=CCCCC2)c2ccccc21 | 3.21% (inactive)
O=C(Nc1nnc(Cc2ccc(Cl)cc2)s1)c1ccncc1 | 7.51% (inactive)
CCN(C(=O)Cc1c(C(=O)O)n(CC)c2ccccc12)c1ccccc1C | 4.47% (inactive)
O=C(Nc1sc2c(c1-c1nc3ccccc3[nH]1)CCCC2)C1CC1 | -3.57% (inactive)

Compound | inhibition
CC(=O)N(C)c1ccc(NC(=O)Nc2cccc3ccccc23)cc1 | 1.7% (inactive)
CCCCc1cc2c(s1)CCCC/C2=N/O | -4.78% (inactive)
Cc1cc(C(=O)OC(C)C(=O)NC2CCCCC2C)c(C)o1 (centres undefined) | -0.91% (inactive)
CC(C(=O)N1CCN(c2ccccc2F)CC1)c1ccc([N+](=O)[O-])cc1 (centres undefined) | 7.31% (inactive)
CC(=O)Nc1c2c(nn1-c1ccc(C)cc1C)CS(=O)C2 (centres undefined) | -11.2% (inactive)
CCCc1nc2ccccc2c(C(=O)OCc2nnc(-c3cc(OC)c(OC)c(OC)c3)o2)c1CC | -9.57% (inactive)
COc1ccccc1Nc1nnc(SC(C)C(=O)NC2CC2)s1 (centres undefined) | 6.85% (inactive)
CCN(CC)c1ccc(C2C3CCCCC3(O)CCN2CC(=O)Nc2ccccc2)cc1 (centres undefined) | 5.48% (inactive)
CC1CCCN(C(C(=O)Nc2ccc(C(C)C)cc2)c2ccc3c(c2)OCO3)C1 (centres undefined) | 2.73% (inactive)
C[C@@H](NC(=O)c1nc[nH]c1C(=O)N1CCN(C(=O)OC(C)(C)C)CC1)c1ccccc1 | -6.88% (inactive)
c1ccc2[nH]c(-c3nc4ccccc4[nH]3)nc2c1 | 77.5% (active)
CCOc1ccc(OCC)c(NC(=O)CN(C)S(=O)(=O)c2cccc3nsnc23)c1 | 4.81% (inactive)
CCC(C)[C@H](NC(=O)N1c2ccccc2NC(=O)[C@@H]1C(C)C)C(=O)N[C@@H](Cc1ccccc1)C(=O)O (some centres undefined) | 6.36% (inactive)
NS(=O)(=O)c1ccc(CNC(=O)c2ccc(Cl)cc2[N+](=O)[O-])cc1 | -8.53% (inactive)
C/C(=N/NS(=O)(=O)c1ccccc1)c1ccc(NC(=O)C(F)(F)F)cc1 | -8.65% (inactive)
CCCCn1c(=S)[nH]c2cc(S(=O)(=O)N3CCCCC3)ccc21 | -12.1% (inactive)
COc1cccc(CNc2ncc(-c3ccccc3)n2C)c1 | -4.35% (inactive)
CCCCN(CCCC)C(=O)CCS(=O)(=O)c1ccc2c(c1)n(C)c(=O)c(=O)n2C | -1.54% (inactive)
COc1ccc(NC(=O)c2cc([N+](=O)[O-])ccc2NC(=O)CNC2CCCCC2C)c(OC)c1 (centres undefined) | -11.9% (inactive)
CCN(CC)C(=O)CSc1nnc(-c2cnccn2)n1-c1ccc(C)cc1 | -10.7% (inactive)
CC1CCC(CN2CCN=C2N(C)C)CC1 (centres undefined) | -3.89% (inactive)
O=C1Nc2cc(C(=O)N3CCN(c4ccc(F)cc4)CC3)ccc2NC1CSCc1cccc(F)c1 (centres undefined) | -19.6% (inactive)
O=C(NCc1ccc(Cl)cc1)c1cc2c(nc3sccn32)s1 | -4.26% (inactive)

Compound | inhibition
CS(=O)(=O)c1ccc(Cl)c(NC(=O)COC(=O)c2ncc(Cl)c(Cl)c2Cl)c1 | 0.74% (inactive)
CCN(C(=O)CSc1nnnn1-c1ccccc1OC)C1CCS(=O)(=O)C1 (centres undefined) | 2.72% (inactive)
COCc1c(C(=O)OCC(=O)Nc2ccc(OC(F)F)cc2)oc2ccccc12 | -1.7% (inactive)
CC(=O)N1CCc2c(sc(NC(=O)CCS(=O)(=O)c3ccc(C)cc3)c2C(N)=O)C1 | 8.49% (inactive)
O=C(Nc1ccc(Br)cc1)c1cc(S(=O)(=O)Nc2ccccn2)ccc1Cl | -7.4% (inactive)
O=C(CN(c1cc(C(F)(F)F)ccc1Cl)S(=O)(=O)c1ccccc1)NCc1cccnc1 | 4.36% (inactive)
O=C1c2ccccc2C(=O)N1CCC(O)C[N+](=O)[O-] (centres undefined) | -0.34% (inactive)
Cc1ccc(Cl)cc1NC(=O)C1CCN(S(C)(=O)=O)CC1 | 5.08% (inactive)
O=C(COC(=O)c1ccc(S(=O)(=O)N2CCc3ccccc3C2)cc1)NC(=O)NCc1ccco1 | -44.5% (inactive)
Cc1ccc(-c2ccnc3nc(Sc4ncc(C(F)(F)F)cc4Cl)nn23)cc1 | -7.05% (inactive)
COc1ccc(C(=O)OC(C)C(=O)NC2CCCC2)cc1S(=O)(=O)N1CCOCC1 (centres undefined) | -4.37% (inactive)
CCc1cccc2c(C=C(C#N)C#N)cn(CC(=O)N3CCCCC3)c12 | -5.84% (inactive)
Fc1ccccc1CCNc1nnnn1-c1ccccc1 | -6.29% (inactive)
C/C(=N/NC(=O)CN1CCN(S(=O)(=O)c2ccc(Br)cc2)CC1)c1ccncc1 | -1.08% (inactive)
CSc1ccc(C(=O)C2CCCN(C(=O)c3ccc(C)nc3)C2)cc1 (centres undefined) | 1.04% (inactive)
Cc1onc(-c2c(F)cccc2Cl)c1C(=O)N(C)CC(=O)Nc1cccc(F)c1 | 2.86% (inactive)
CSc1nc2ccccc2cc1/C=C(\C#N)c1ccc(Cl)cc1Cl | 3.83% (inactive)
COCCN(C(=O)CSCc1ccc(C)cc1)c1c(N)n(CC(C)C)c(=O)[nH]c1=O | 8.34% (inactive)
C=C(C)C(=O)Nc1cccc(C2=NOC3(C2)C[C@H](C(N)=O)N(C(=O)C(c2ccccc2)c2ccccc2)C3)c1 (some centres undefined) | -1.51% (inactive)
O=C(CNS(=O)(=O)c1ccc2ccccc2c1)Nc1ccc(F)c(F)c1F | 2.38% (inactive)
CCOC(=O)C1CCN(S(=O)(=O)c2ccc3c(c2)N(C(C)=O)CCO3)CC1 | 2.87% (inactive)
CN(C)CC(C)(C)CNC(=O)c1cc(Br)cc(Br)c1O | 9.55% (inactive)
O=C(Nc1ccccc1C(=O)O)c1ccc(N2C(=O)C3CC=CCC3C2=O)cc1 (centres undefined) | -4.79% (inactive)

Compound | inhibition
CCNc1nc(N)nc(Oc2ccc(OCC)nn2)n1 | 1.15% (inactive)
COCCOC(=O)c1sc(=S)n(CCOC)c1N | 40% (active)
COc1ccc(OC)c(NC(=O)Cc2cccs2)c1 | 2.15% (inactive)
CCN(CC)CCCN=C(N)N | 1.64% (inactive)
CCC(C)c1ccc(NC(=O)COC(=O)C2CCCC2)cc1 (centres undefined) | -4.19% (inactive)
O=C(COc1ccc(-c2ccccc2)cc1)NN=C1CCCC1 | -4.38% (inactive)
C=CCN1CCN(C(=O)CCCc2ccccc2)CC1 | -7.87% (inactive)
CCOC(=O)[C@@H]1[C@H]2COc3ccc(Br)cc3[C@H]2N2C(=O)N(c3ccc(Cl)cc3)C(=O)[C@@]12C | -4.24% (inactive)
Cc1ccc(-n2c(SCC(=O)Nc3ncc(Cl)cc3Cl)nc3ccccc32)cc1 | -17.4% (inactive)
CC1CC(=NNC(=O)C2COc3ccccc3O2)CC(C)(C)C1 (centres undefined) | -11% (inactive)
CSCc1ccc(C(=O)Nc2cc(C)cc(C)c2)cc1 | 6.14% (inactive)
O=C1CCCN1CCCNC(=S)Nc1ccc(F)c(Cl)c1 | -6.09% (inactive)
CCCN(CCC)S(=O)(=O)c1ccc(C(=O)NNC(=O)c2cc(OC)c(OC)c(OC)c2)cc1 | 2.22% (inactive)
COc1ccc(C(=O)c2c3ccc([N+](=O)[O-])cc3[n+]([O-])n2CCCN)cc1 | -2.98% (inactive)
COCCn1c(N)c(NCc2ccccc2)c(=O)[nH]c1=O | -10.5% (inactive)
Cc1ccc(N2CCN(c3ccc([N+](=O)[O-])cn3)CC2)c(C)c1 | -8.33% (inactive)
Cc1ccc(OCC(=O)c2cc(C)n(Cc3ccco3)c2C)c([N+](=O)[O-])n1 | -2.09% (inactive)
COCCN(Cc1nc(-c2ccc(C(F)(F)F)cc2)no1)C(C)C | -6.51% (inactive)
CCCCCCCNc1nc(Cl)nc(NCCO)n1 | 1.57% (inactive)
O=C(Nc1cc(S(=O)(=O)Nc2ccc(Cl)cc2)ccc1O)c1ccc(F)cc1F | -20% (inactive)
